From PubChem BioAssay (EPA / NIEHS)
Calls of active or inactive are those of the source. The calls were made as follows: active = hit-call score of the fitted dose curve at least 0.9, where 1 is the maximum; inactive = score below 0.9.

Legend:
[1] = read-out: Cytochrome P450 (CYP1A1), CYP1A1 (gene 1543); test: LTEA_HepaRG_CYP1A1: Life Technologies and Expression Analysis (LTEA) Assay for Cytochrome P450 (CYP1A1) using HepaRG (AID 2283454); conditions: mRNA level, 48 h; actives raise or lower the signal
Summary of the method: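 qRT-PCR read-out: CYP1A1 transcript normalized to three housekeeping genes, fitted bidirectionally against 0.5% DMSO vehicle baseline. Human HepaRG cells, 48 h chemical exposure, 8-point half-log series topping at 100 uM.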

[2] = read-out: CFLAR gene, CFLAR (gene 8837); test: LTEA_HepaRG_CFLAR: Life Technologies and Expression Analysis (LTEA) Assay for CFLAR gene using HepaRG (AID 2283455); conditions: mRNA level, 48 h; actives raise or lower the signal
Summary of the method: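 Differentiated HepaRG cells in serum-free induction medium were exposed 48 h in duplicate to eight half-log concentrations up to 100 uM in 0.5% DMSO; mRNA measured by TaqMan qRT-PCR, normalized to ACTB, GAPDH, POLR2A; bidirectional fitting versus DMSO.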

[3] = read-out: Forkhead box O1 (FOXO1), FOXO1 (gene 2308); test: LTEA_HepaRG_FOXO1: Life Technologies and Expression Analysis (LTEA) Assay for Forkhead box O1 (FOXO1) using HepaRG (AID 2283456); conditions: mRNA level, 48 h; actives raise or lower the signal
Summary of the method: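 Differentiated HepaRG cells, in serum-free induction medium with 0.5% DMSO, exposed 48 h in duplicate to 8-point half-log series from 100 uM. FOXO1 mRNA measured by TaqMan qRT-PCR, normalized to ACTB, GAPDH, POLR2A; bidirectional fit versus DMSO.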

[4] = read-out: growth arrest and DNA damage 45 (GADD45A), GADD45A (gene 1647); test: LTEA_HepaRG_GADD45A: Life Technologies and Expression Analysis (LTEA) Assay for growth arrest and DNA damage 45 (GADD45A) using HepaRG (AID 2283458); conditions: mRNA level, 48 h; actives raise or lower the signal
Summary of the method: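 Human HepaRG liver cells are treated in duplicate for 48 h with chemicals in 0.5% DMSO, highest concentration 100 uM. Expression is read by qRT-PCR and analyzed in both directions against vehicle.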

[5] = read-out: Forkhead box O3 (FOXO3), FOXO3 (gene 2309); test: LTEA_HepaRG_FOXO3: Life Technologies and Expression Analysis (LTEA) Assay for Forkhead box O3 (FOXO3) using HepaRG (AID 2283459); conditions: mRNA level, 48 h; actives raise or lower the signal
Summary of the method: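 Differentiated human HepaRG cells, 48 h post-plating, exposed in duplicate for 48 h in serum-free induction medium; 8-point half-log series from 100 uM in 0.5% DMSO. FOXO3 mRNA by TaqMan qRT-PCR, normalized to ACTB/GAPDH/POLR2A; bidirectional fit versus DMSO.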

[6] = read-out: ABC Transporter (ABCB1), ABCB1 (gene 5243); test: LTEA_HepaRG_ABCB1: Life Technologies and Expression Analysis (LTEA) Assay for ABC Transporter (ABCB1) using HepaRG (AID 2283460); conditions: mRNA level, 48 h; actives raise or lower the signal
Summary of the method: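 HepaRG cells exposed in duplicate for 48 h in serum-free induction medium to eight half-log concentrations up to 100 uM in 0.5% DMSO. ABCB1 mRNA quantified by qRT-PCR, normalised to ACTB, GAPDH and POLR2A; fitted bidirectionally versus DMSO.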

[7] = read-out: growth arrest and DNA damage 45 (GADD45B), GADD45B (gene 4616); test: LTEA_HepaRG_GADD45B: Life Technologies and Expression Analysis (LTEA) Assay for growth arrest and DNA damage 45 (GADD45B) using HepaRG (AID 2283461); conditions: mRNA level, 48 h; actives raise or lower the signal
Summary of the method: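 qRT-PCR read-out (Fluidigm TaqMan, housekeeping-normalized) of mRNA change in human HepaRG cells after 48 h chemical exposure; 8-point curve, top 100 uM, half-log steps, 0.5% DMSO vehicle; gain or loss fitted relative to DMSO baseline.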

[8] = read-out: ABC Transporter (ABCB11), ABCB11 (gene 8647); test: LTEA_HepaRG_ABCB11: Life Technologies and Expression Analysis (LTEA) Assay for ABC Transporter (ABCB11) using HepaRG (AID 2283463); conditions: mRNA level, 48 h; actives raise or lower the signal
Summary of the method: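 Differentiated human HepaRG cells in serum-free induction medium, dosed in duplicate for 48 h. Eight-point half-log series from 100 uM in 0.5% DMSO; ABCB11 mRNA by qRT-PCR, normalized to ACTB, GAPDH, POLR2A, fitted bidirectionally versus DMSO.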

[9] = read-out: ABC Transporter (ABCC2), ABCC2 (gene 1244); test: LTEA_HepaRG_ABCC2: Life Technologies and Expression Analysis (LTEA) Assay for ABC Transporter (ABCC2) using HepaRG (AID 2283464); conditions: mRNA level, 48 h; actives raise or lower the signal
Summary of the method: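 qRT-PCR (TaqMan, Fluidigm array) read-out of ABCC2 mRNA, normalized to three housekeeping genes. Differentiated HepaRG cells were treated 48 h in serum-free induction medium with 8-point half-log series from 100 uM in 0.5% DMSO; curves fitted bidirectionally relative to DMSO.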

[10] = read-out: Broad substrate specificity ATP-binding cassette transporter ABCG2 (Homo sapiens) (UniProt Q9UNQ0); test: LTEA_HepaRG_ABCG2: Life Technologies and Expression Analysis (LTEA) Assay for ABC Transporter (ABCG2) using HepaRG (AID 2283465); conditions: mRNA level, 48 h; actives raise or lower the signal
Summary of the method: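 Differentiated HepaRG cells were exposed for 48 h in serum-free induction medium to 8 half-log concentrations, top 100 uM, in 0.5% DMSO. ABCG2 mRNA was measured by qRT-PCR, normalized to ACTB, GAPDH and POLR2A, with bidirectional fitting versus DMSO.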

[11] = read-out: ATP-citrate lyase (ACLY), ACLY (gene 47); test: LTEA_HepaRG_ACLY: Life Technologies and Expression Analysis (LTEA) Assay for ATP-citrate lyase (ACLY) using HepaRG (AID 2283466); conditions: mRNA level, 48 h; actives raise or lower the signal
Summary of the method: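 Differentiated HepaRG cells exposed 48 h in serum-free induction medium to eight half-log concentrations up to 100 uM in 0.5% DMSO, duplicates. Transcript measured by Fluidigm TaqMan qRT-PCR, normalized to ACTB, GAPDH, POLR2A; bidirectional fit versus DMSO.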

[12] = read-out: Peroxisomal acyl-coenzyme A oxidase 1 (ACOX1) gene, ACOX1 (gene 51); test: LTEA_HepaRG_ACOX1: Life Technologies and Expression Analysis (LTEA) Assay for Peroxisomal acyl-coenzyme A oxidase 1 (ACOX1) gene using HepaRG (AID 2283467); conditions: mRNA level, 48 h; actives raise or lower the signal
Summary of the method: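 HepaRG cells, plated 48 h then switched to serum-free induction medium, were exposed in duplicate for 48 h to 8-point half-log concentrations up to 100 uM in 0.5% DMSO. ACOX1 mRNA was measured by qRT-PCR, normalized to ACTB/GAPDH/POLR2A, and fitted bidirectionally versus DMSO.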

[13] = read-out: Alkaline Phosphatase, Placental (ALPP) gene, ALPP (gene 250); test: LTEA_HepaRG_ALPP: Life Technologies and Expression Analysis (LTEA) Assay for Alkaline Phosphatase, Placental (ALPP) gene using HepaRG (AID 2283468); conditions: mRNA level, 48 h; actives raise or lower the signal
Summary of the method: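 qRT-PCR readout of ALPP mRNA (Fluidigm TaqMan), normalized to ACTB/GAPDH/POLR2A, after 48 h chemical exposure of HepaRG cells; 8-point half-log series, top 100 uM, 0.5% DMSO vehicle. Bidirectional curve fit versus DMSO baseline.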

[14] = read-out: Bcl-2 (BAD) gene, BAD (gene 572); test: LTEA_HepaRG_BAD: Life Technologies and Expression Analysis (LTEA) Assay for Bcl-2 (BAD) gene using HepaRG (AID 2283469); conditions: mRNA level, 48 h; actives raise or lower the signal
Summary of the method: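 Differentiated HepaRG cells were exposed in duplicate in 0.5% DMSO for 48 h to eight-point half-log concentrations up to 100 uM. BAD mRNA was measured by Fluidigm TaqMan qRT-PCR, normalized to ACTB, GAPDH and POLR2A, and fitted bidirectionally against DMSO.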

[15] = read-out: Bcl-2 (BAX) gene, BAX (gene 581); test: LTEA_HepaRG_BAX: Life Technologies and Expression Analysis (LTEA) Assay for Bcl-2 (BAX) gene using HepaRG (AID 2283470); conditions: mRNA level, 48 h; actives raise or lower the signal
Summary of the method: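 Concentration-response endpoint fitted in both directions relative to 0.5% DMSO vehicle. Human HepaRG cultures receive test chemicals for 48 h at up to 100 uM; BAX mRNA is quantified by qRT-PCR against housekeeping genes.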

[16] = read-out: adenosine kinase (ADK) gene, ADK (gene 132); test: LTEA_HepaRG_ADK: Life Technologies and Expression Analysis (LTEA) Assay for adenosine kinase (ADK) gene using HepaRG (AID 2283471); conditions: mRNA level, 48 h; actives raise or lower the signal
Summary of the method: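 ADK expression quantified by qRT-PCR, normalised to three housekeeping genes, after 48 h exposure of HepaRG cells to eight concentrations (top 100 uM, half-log steps, duplicate, 0.5% DMSO). Up- or down-regulation fitted relative to vehicle.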

[17] = read-out: Alpha-fetoprotein (AFP) gene, AFP (gene 174); test: LTEA_HepaRG_AFP: Life Technologies and Expression Analysis (LTEA) Assay for Alpha-fetoprotein (AFP) gene using HepaRG (AID 2283472); conditions: mRNA level, 48 h; actives raise or lower the signal
Summary of the method: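 After a 48 h plating period, cells are moved to serum-free induction medium and dosed in duplicate (100 uM maximum, half-log dilutions, 0.5% DMSO) for another 48 h. Total RNA goes to TaqMan qRT-PCR; AFP signal is housekeeping-normalized.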

BCL2L11 (gene 10018) = test: LTEA_HepaRG_BCL2L11: Life Technologies and Expression Analysis (LTEA) Assay for Bcl-2 (BCL2L11) gene using HepaRG (AID 2283473); conditions: mRNA level, 48 h; actives raise or lower the signal
Summary of the method: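 HepaRG, 48 h exposure, 8-pt half-log series from 100 uM in 0.5% DMSO, duplicates; qRT-PCR (Fluidigm TaqMan) for BCL2L11, housekeeping-normalized; bidirectional curve fit relative to DMSO baseline.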

[18] = read-out: Apolipoprotein A-V (APOA5) gene, APOA5 (gene 116519); test: LTEA_HepaRG_APOA5: Life Technologies and Expression Analysis (LTEA) Assay for Apolipoprotein A-V (APOA5) gene using HepaRG (AID 2283474); conditions: mRNA level, 48 h; actives raise or lower the signal
Summary of the method: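 HepaRG, 48 h chemical exposure in serum-free induction medium, 8-pt half-log series (top 100 uM), 0.5% DMSO vehicle, duplicates. Readout: APOA5 mRNA by qRT-PCR, housekeeping-normalized; bidirectional fit vs DMSO baseline.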

[19] = CEETOX_H295R_TESTO: CeeTox H295R High-throughput Steroidogenesis Assay for Testosterone (TESTO) (AID 2283457); conditions: actives raise or lower the signal;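 also: cells exposed to chemicals for 48 h before medium collection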
Summary of the method: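 Readout: testosterone quantified by HPLC-MS/MS (C18, ESI positive) after MTBE liquid-liquid extraction of culture medium. Cells were H295R, 48 h chemical exposure per OECD 456 with modifications. Gain or loss of signal fitted relative to DMSO.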

Measured: AC50

Sequence of Broad substrate specificity ATP-binding cassette transporter ABCG2 (Homo sapiens) (Q9UNQ0 whole entry, looked up): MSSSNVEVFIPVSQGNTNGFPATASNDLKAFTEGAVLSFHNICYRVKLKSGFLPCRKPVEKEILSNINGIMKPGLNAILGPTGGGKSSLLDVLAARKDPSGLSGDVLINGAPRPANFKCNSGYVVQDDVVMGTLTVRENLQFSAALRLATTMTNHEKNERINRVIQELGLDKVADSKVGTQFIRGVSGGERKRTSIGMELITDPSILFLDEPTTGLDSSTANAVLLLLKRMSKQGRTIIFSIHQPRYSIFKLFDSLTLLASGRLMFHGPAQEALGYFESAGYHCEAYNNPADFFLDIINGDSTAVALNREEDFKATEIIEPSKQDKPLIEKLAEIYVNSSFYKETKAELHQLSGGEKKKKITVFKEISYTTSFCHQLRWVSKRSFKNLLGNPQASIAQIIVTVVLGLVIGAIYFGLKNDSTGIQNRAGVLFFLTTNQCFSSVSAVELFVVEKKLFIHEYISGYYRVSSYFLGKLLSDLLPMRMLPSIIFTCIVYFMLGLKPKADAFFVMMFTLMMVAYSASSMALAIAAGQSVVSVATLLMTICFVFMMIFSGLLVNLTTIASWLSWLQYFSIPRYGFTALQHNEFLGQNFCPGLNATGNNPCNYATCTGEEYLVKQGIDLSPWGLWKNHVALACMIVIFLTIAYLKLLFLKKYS

N=C(N)c1ccc(OCCCCCOc2ccc(C(=N)N)cc2)cc1
inactive: [1] | [5] | [13] | [14]
active: [2] 30.5 µM | [3] 43.8 µM | [4] 4.21 µM | [6] 4.87 µM | [7] 7.1 µM | [8] 4.37 µM | [9] 25.6 µM | [10] 2.79 µM | [11] 35.9 µM | [12] 29 µM | [15] 6.28 µM | [16] 30.5 µM | [17] 7.45 µM | BCL2L11 (gene 10018) 3.64 µM | [18] 11.4 µM

CCCCCc1ccc(O)cc1
active: [19] 50 µM

CCCCC(CC)C(=O)O (stereo not drawn)
active: [1] 50 µM
not listed: [3] | [19]
inactive: all other assays above
